The panel holds about 83,000 compounds, 20% with a hit somewhere; the sample as a whole holds those more often.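 Note: values are percent growth. 100 is the growth of untreated cells, values between 100 and 0 indicate rising inhibition; between -100 and 0 indicates cell death.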 Unmarked numbers belong to inactive results. The source made the active and inactive calls. Rule for the calls: active = growth percent below 10; inactive = the rest.

The results in this text go back to PubChem BioAssay (NCI).

Among the test systems are K-562 leukemia; MALME-3M melanoma; MDA-MB-231 breast; RXF 393 renal; SF-268 CNS; SF-295 CNS; SF-539 CNS; UACC-257 melanoma; M14 melanoma; HCT-15 colon; HT29 colon; SNB-75 CNS; SNB-19 CNS; U251 CNS; PC-3 prostate; SK-MEL-5 melanoma; UACC-62 melanoma; LOX IMVI melanoma; SK-MEL-28 melanoma; SK-MEL-2 melanoma.
What all share (experiment): NCI-60 one-dose screen, 48 h (100 = growth as untreated, 0 = no growth, -100 = all killed)
What all share (conditions): 10 µM unless noted

With `Cn1cnc([N+](=O)[O-])c1S(=O)(=O)Oc1ccc(Cl)cc1`, the growth with K-562 leukemia was 16.1%; in the assay with MALME-3M melanoma, -70.4% (active); in the assay with MDA-MB-231 breast, 65.4%; with RXF 393 renal, 81.8%; in the assay on SF-268 CNS, 93%; in the assay on SF-295 CNS, 94.5%. The growth is 81.4% with SF-539 CNS; 57% in the assay on UACC-257 melanoma; 61% in the assay with M14 melanoma; 59% in the assay with HCT-15 colon; -36.9% (active) with HT29 colon; 103% in the assay with SNB-75 CNS. The growth was 102% with SNB-19 CNS; 85.4% with U251 CNS; 90.8% in the assay on PC-3 prostate; 95.4% in the assay on SK-MEL-5 melanoma; 78.7% with UACC-62 melanoma; 45.2% in the assay with LOX IMVI melanoma. Moreover, the growth was 97.4% in the assay on SK-MEL-28 melanoma and 90.6% with SK-MEL-2 melanoma.

For the compound `CC[N+](CC)(CCOCCOCC[N+](CC)(CC)Cc1ccc([N+](=O)[O-])cc1)Cc1ccc([N+](=O)[O-])cc1`, the growth in the assay on K-562 leukemia is 98%; in the assay with MALME-3M melanoma it was 105%; in the assay with MDA-MB-231 breast, 91.3%; in the assay on RXF 393 renal, 110%; in the assay on SF-268 CNS, 98.6%; in the assay on SF-295 CNS it was 103%. Moreover, the growth in the assay with SF-539 CNS is 105%; in the assay with UACC-257 melanoma, 90.9%; with M14 melanoma, 101%; in the assay with HCT-15 colon it was 105%; with HT29 colon, 113%; in the assay with SNB-75 CNS, 85.7%. In addition, the growth in the assay with SNB-19 CNS was 101%; in the assay on U251 CNS it was 100%; in the assay on PC-3 prostate, 87.6%; in the assay on SK-MEL-5 melanoma, 96.8%; in the assay on UACC-62 melanoma it was 88.4%; with LOX IMVI melanoma, 104%. Also, the growth with SK-MEL-28 melanoma is 115%; in the assay on SK-MEL-2 melanoma it was 106%.

Regarding `C[C@@H]1CC[C@H]2[C@@H](C)C(O)O[C@@H]3O[C@]4(C)CC[C@@H]1[C@]32OO4` (stereo partly specified), the growth with K-562 leukemia was 10.8%; in the assay on MALME-3M melanoma, 28.3%; in the assay on MDA-MB-231 breast it was 77.4%; in the assay on RXF 393 renal, 49.3%; with SF-268 CNS it was 52.7%; with SF-295 CNS, 26.4%. Also, the growth in the assay with SF-539 CNS was 33.6%; in the assay on UACC-257 melanoma it was 38.3%; in the assay with M14 melanoma it was 29.8%; in the assay with HCT-15 colon, 10.7%; in the assay on HT29 colon, 17.7%; with SNB-75 CNS, 52.5%. For the same compound, the growth in the assay with SNB-19 CNS was 57.7%; in the assay with U251 CNS, 25.5%; with PC-3 prostate, 15.1%; in the assay on UACC-62 melanoma, 31%; with LOX IMVI melanoma, 11.7%; in the assay on SK-MEL-28 melanoma, 78%. Also, the growth in the assay with SK-MEL-2 melanoma is 27%.

As to `O=C(/C=C/c1ccccc1)CC(c1ccccc1)N1CCOCC1` (stereo unspecified), the growth in the assay with K-562 leukemia is 49.9%; in the assay with MALME-3M melanoma, 138%; in the assay with MDA-MB-231 breast, 60.3%; in the assay on RXF 393 renal, 102%; in the assay with SF-268 CNS it was 97.3%; in the assay with SF-295 CNS, 98.7%. In addition, the growth with SF-539 CNS is 69.3%; in the assay with UACC-257 melanoma, 98.8%; with M14 melanoma, -35% (active); in the assay on HCT-15 colon, 61.5%; in the assay with HT29 colon it was -39.3% (active); in the assay with SNB-75 CNS, 105%. Further, the growth was 71.8% in the assay on SNB-19 CNS; 0.707% (active) with U251 CNS; 89% in the assay with PC-3 prostate; 98.9% with SK-MEL-5 melanoma; 85.4% with UACC-62 melanoma; -92% (active) in the assay on LOX IMVI melanoma. Further, the growth with SK-MEL-28 melanoma is 107%; in the assay with SK-MEL-2 melanoma, -24.5% (active).

Consider `COc1ccc(C(=O)C(C)Br)cc1OC` (stereo unspecified), for which the growth in the assay on K-562 leukemia is 59.2%; in the assay with MALME-3M melanoma it was 97.2%; in the assay on MDA-MB-231 breast it was 90%; in the assay on RXF 393 renal, 102%; in the assay with SF-268 CNS, 90.9%; with SF-295 CNS, 102%. Also, the growth was 92.9% in the assay with SF-539 CNS; 80.1% in the assay on UACC-257 melanoma; 97.5% in the assay with M14 melanoma; 46.4% in the assay on HCT-15 colon; 37.7% in the assay on HT29 colon; 85.8% in the assay with SNB-75 CNS. Also, the growth in the assay with SNB-19 CNS is 95.7%; with U251 CNS, 78.7%; with PC-3 prostate it was 98.6%; in the assay with SK-MEL-5 melanoma, 92.1%; in the assay with UACC-62 melanoma, 86.3%; with LOX IMVI melanoma, 79.2%. The growth was 112% with SK-MEL-28 melanoma and 86% with SK-MEL-2 melanoma.

As to `Cn1c(=O)c2nc(SCc3ccccc3)n(C)c2n(C)c1=O`, the growth in the assay with K-562 leukemia is 103%; with MALME-3M melanoma it was 143%; in the assay with MDA-MB-231 breast, 97.7%; in the assay on RXF 393 renal, 112%; with SF-268 CNS it was 106%; with SF-295 CNS it was 117%. Further, the growth in the assay with SF-539 CNS is 101%; in the assay with UACC-257 melanoma, 111%; in the assay on M14 melanoma it was 107%; with HCT-15 colon, 98.8%; in the assay on HT29 colon it was 113%; in the assay on SNB-75 CNS it was 104%. The growth in the assay on SNB-19 CNS is 89.4%; in the assay with U251 CNS it was 101%; with PC-3 prostate it was 102%; in the assay with SK-MEL-5 melanoma, 101%; in the assay with UACC-62 melanoma, 109%; with LOX IMVI melanoma, 99.1%. For the same compound, the growth in the assay with SK-MEL-28 melanoma was 119%; in the assay with SK-MEL-2 melanoma, 101%.

For the compound `Cc1[nH]n(C(N)=S)c(=O)c1N=Nc1ccc(F)c(Cl)c1`, the growth with K-562 leukemia is 95.3%; with MALME-3M melanoma, 110%; with MDA-MB-231 breast it was 89.1%; with RXF 393 renal it was 131%; in the assay on SF-268 CNS, 92.2%; with SF-295 CNS, 103%. Further, the growth in the assay with SF-539 CNS was 108%; in the assay with UACC-257 melanoma, 124%; in the assay with M14 melanoma it was 100%; with HCT-15 colon, 104%; with HT29 colon, 147%; in the assay with SNB-75 CNS, 119%. The growth in the assay with SNB-19 CNS was 164%; in the assay on U251 CNS it was 108%; with SK-MEL-5 melanoma, 95%; in the assay on UACC-62 melanoma it was 84.6%; with LOX IMVI melanoma, 110%; in the assay with SK-MEL-28 melanoma, 116%.

On to `CCCCc1nc(Cl)c(CO)n1Cc1ccc(-c2ccccc2-c2nn[nH]n2)cc1`, for which the growth in the assay with K-562 leukemia is 105%; in the assay on MALME-3M melanoma it was 101%; in the assay with MDA-MB-231 breast, 99.1%; in the assay with RXF 393 renal, 105%; in the assay with SF-268 CNS it was 115%; in the assay with SF-295 CNS, 99.9%. Also, the growth in the assay with SF-539 CNS is 100%; in the assay on UACC-257 melanoma, 104%; in the assay with M14 melanoma, 101%; with HCT-15 colon, 106%; in the assay on HT29 colon it was 108%; in the assay with SNB-75 CNS, 101%. Besides, the growth in the assay with SNB-19 CNS is 110%; in the assay with U251 CNS, 97.9%; in the assay on PC-3 prostate, 93.2%; in the assay with UACC-62 melanoma, 102%; with LOX IMVI melanoma, 100%; in the assay on SK-MEL-28 melanoma, 114%. In addition, the growth with SK-MEL-2 melanoma is 125%.
